According to PubChem BioAssay AID1159580 (chemical genetic matrix, 2015):
Screen size: about 5,500 compounds; about 2,000 (36%) were called active. About 18% were inconclusive and are not listed. The list shows a part of the results. Values without a mark were called inactive. Rule as the data show it: active = normalized growth mostly below about 0.91 (no sharp cut-off); inconclusive = no clear call, values can overlap the other calls; inactive = mostly above about 0.92.

Assay: chemical genetic growth profiling, strain panel (AID 1159580);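 also: tested at 20 µM; growth read once vehicle control cultures reached saturation at 30 °C; 1 = growth at the plate median or of vehicle wells; lower values mean less growth of the strain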
Conditions: growth OD
[1] = S. cerevisiae deletion strains, locus YHR030C, strain SLT2, stronger effect = lower value
[2] = S. cerevisiae deletion strains, locus YHR079C, strain IRE1, stronger effect = lower value
[3] = S. cerevisiae deletion strains, locus YJL095W, strain BCK1, stronger effect = lower value
[4] = S. cerevisiae deletion strains, locus YJR066W, strain TOR1, stronger effect = lower value
[5] = S. cerevisiae deletion strains, locus YLR113W, strain HOG1, stronger effect = lower value
[6] = S. cerevisiae deletion strains, locus YNL183C, strain NPR1, stronger effect = lower value
[7] = S. cerevisiae deletion strains, locus YOR231W, strain MKK1, stronger effect = lower value
[8] = S. cerevisiae deletion strains, locus YPL256C, strain CLN2, stronger effect = lower value
[9] = S. cerevisiae deletion strains, locus YAL013W, strain DEP1, stronger effect = lower value
[10] = S. cerevisiae deletion strains, locus YBR229C, strain ROT2, stronger effect = lower value
[11] = S. cerevisiae deletion strains, locus YCL061C, strain MRC1, stronger effect = lower value
[12] = S. cerevisiae deletion strains, locus YDL101C, strain DUN1, stronger effect = lower value
[13] = S. cerevisiae deletion strains, locus YDL134C, strain PPH21, stronger effect = lower value
[14] = S. cerevisiae deletion strains, locus YDR150W, strain NUM1, stronger effect = lower value
[15] = S. cerevisiae deletion strains, locus YEL061C, strain CIN8, stronger effect = lower value
[16] = S. cerevisiae deletion strains, locus YGR078C, strain PAC10, stronger effect = lower value
[17] = S. cerevisiae deletion strains, locus YGR229C, strain SMI1, stronger effect = lower value
[18] = S. cerevisiae deletion strains, locus YHR087W, strain rtc3, stronger effect = lower value
[19] = S. cerevisiae deletion strains, locus YJR043C, strain POL32, stronger effect = lower value
[20] = S. cerevisiae deletion strains, locus YJR075W, strain HOC1, stronger effect = lower value
[21] = S. cerevisiae deletion strains, locus YKL190W, strain CNB1, stronger effect = lower value
[22] = S. cerevisiae deletion strains, locus YLR039C, strain RIC1, stronger effect = lower value
[23] = S. cerevisiae deletion strains, locus YLR058C, strain SHM2 (second series), stronger effect = lower value
[24] = S. cerevisiae deletion strains, locus YLR085C, strain ARP6, stronger effect = lower value
[25] = S. cerevisiae deletion strains, locus YLR262C, strain YPT6, stronger effect = lower value
[26] = S. cerevisiae deletion strains, locus YML094W, strain GIM5, stronger effect = lower value
[27] = S. cerevisiae deletion strains, locus YMR219W, strain ESC1, stronger effect = lower value
[28] = S. cerevisiae deletion strains, locus YMR263W, strain SAP30, stronger effect = lower value
[29] = S. cerevisiae deletion strains, locus YNL153C, strain GIM3, stronger effect = lower value
[30] = S. cerevisiae deletion strains, locus YNL298W, strain CLA4 (second series), stronger effect = lower value
[31] = S. cerevisiae deletion strains, locus YNL322C, strain KRE1, stronger effect = lower value
[32] = S. cerevisiae deletion strains, locus YNR030W, strain Alg12, stronger effect = lower value
[33] = S. cerevisiae deletion strains, locus YPL055C, strain LGE1, stronger effect = lower value
[34] = S. cerevisiae deletion strains, locus YPL241C, strain CIN2, stronger effect = lower value
[35] = S. cerevisiae deletion strains, locus YPR135W, strain CTF4, stronger effect = lower value
[36] = S. cerevisiae strains, strain wild type, stronger effect = lower value

Compound `CC(=O)OCC(=O)[C@@]1(O)CCC2C3CCC4=CC(=O)C=C[C@]4(C)[C@@]3(Cl)[C@@H](Cl)C[C@@]21C` (stereo partly specified) has a normalized growth [1] of 0.991, a normalized growth [2] of 0.991 and a normalized growth [3] of 0.968. It also gave a normalized growth [4] of 0.923, a normalized growth [5] of 1.06 and a normalized growth [6] of 0.916. It also gave a normalized growth [7] of 0.952 and a normalized growth [8] of 0.99.

For `Cc1nnsc1C(=O)O/N=C1/CCSc2ccc(F)cc21`, the normalized growth [9] was 0.975, the normalized growth [10] was 0.969 and the normalized growth [11] was 0.994. The normalized growth [12] was 0.967, the normalized growth [13] was 0.982 and the normalized growth [14] was 0.973. It also gave a normalized growth [15] of 0.943, a normalized growth [16] of 0.973 and a normalized growth [17] of 0.983. It also gave a normalized growth [1] of 0.775, a normalized growth [18] of 0.966 and a normalized growth (S. cerevisiae deletion strains, locus YJL187C, strain SWE1, stronger effect = lower value) of 0.996. It also gave a normalized growth [19] of 0.984, a normalized growth [20] of 0.994 and a normalized growth [21] of 0.98. It also gave a normalized growth [22] of 0.848, a normalized growth [23] of 0.985 and a normalized growth [24] of 0.856. For the same compound, the normalized growth [25] was 0.878, the normalized growth [26] was 0.932 and the normalized growth [27] was 0.988. For the same compound, the normalized growth [28] was 0.989, the normalized growth (S. cerevisiae deletion strains, locus YNL128W, strain TEP1, stronger effect = lower value) was 1 and the normalized growth [29] was 0.971. It also gave a normalized growth [30] of 0.973, a normalized growth [31] of 0.979 and a normalized growth [32] of 0.945. The normalized growth (S. cerevisiae deletion strains, locus YOL006C, strain TOP1, stronger effect = lower value) was 0.981, the normalized growth [33] was 0.956 and the normalized growth [34] was 0.997. The normalized growth [35] was 0.874 and the normalized growth [36] was 0.978.

With `CN(C)/C=C1\CSc2ccc(F)cc2C1=O` the normalized growth [9] was 0.909 (active), the normalized growth [10] was 0.719 (active) and the normalized growth [11] was 0.812 (active). The normalized growth [12] was 0.291 (active), the normalized growth [13] was 0.119 (active) and the normalized growth [14] was 0.885. For the same compound, the normalized growth [15] was 0.613 (active), the normalized growth [16] was 0.787 (active) and the normalized growth [17] was 0.861 (active). The normalized growth [1] was 0.102 (active), the normalized growth [18] was 0.753 (active) and the normalized growth [19] was 0.908 (active). The normalized growth [20] was 0.74 (active), the normalized growth [21] was 0.0876 (active) and the normalized growth [22] was 0.429 (active). For the same compound, the normalized growth [23] was 1.01, the normalized growth [24] was 0.154 (active) and the normalized growth [25] was 0.517 (active). For the same compound, the normalized growth [26] was 0.658 (active), the normalized growth [27] was 0.821 (active) and the normalized growth [28] was 0.903 (active). For the same compound, the normalized growth (S. cerevisiae deletion strains, locus YMR307W, strain GAS1, stronger effect = lower value) was 0.291 (active), the normalized growth [29] was 0.852 (active) and the normalized growth [30] was 0.415 (active). For the same compound, the normalized growth [31] was 0.995, the normalized growth [32] was 0.119 (active) and the normalized growth [33] was 0.787 (active). The normalized growth [34] was 0.103 (active), the normalized growth [35] was 0.303 (active) and the normalized growth [36] was 0.491 (active).

In the case of `CN(C)/C=C1\CSc2ccc(Cl)cc2C1=O`, the normalized growth (S. cerevisiae deletion strains, locus YAR019C, strain CDC15, stronger effect = lower value) is reported as 0.927, the normalized growth (S. cerevisiae deletion strains, locus YBL105C, strain PKC1, stronger effect = lower value) is reported as 0.957 and the normalized growth (S. cerevisiae deletion strains, locus YBR135W, strain CKS1, stronger effect = lower value) is reported as 0.965. It also gave a normalized growth (S. cerevisiae deletion strains, locus YBR136W, strain MEC1, stronger effect = lower value) of 0.949, a normalized growth (S. cerevisiae deletion strains, locus YBR160W, strain CDC28, stronger effect = lower value) of 0.95 and a normalized growth (S. cerevisiae deletion strains, locus YDL017W, strain CDC7, stronger effect = lower value) of 0.953. It also gave a normalized growth (S. cerevisiae deletion strains, locus YDL028C, strain MPS1, stronger effect = lower value) of 0.953, a normalized growth [12] of 0.975 and a normalized growth (S. cerevisiae deletion strains, locus YDL108W, strain KIN28, stronger effect = lower value) of 0.947. The normalized growth (S. cerevisiae deletion strains, locus YDL132W, strain cdc53, stronger effect = lower value) was 0.956, the normalized growth (S. cerevisiae deletion strains, locus YDL214C, strain PRR2, stronger effect = lower value) was 0.763 and the normalized growth (S. cerevisiae deletion strains, locus YDR052C, strain DBF4, stronger effect = lower value) was 0.967. The normalized growth (S. cerevisiae deletion strains, locus YDR054C, strain cdc34, stronger effect = lower value) was 0.94, the normalized growth (S. cerevisiae deletion strains, locus YDR226W, strain ADK1, stronger effect = lower value) was 0.947 and the normalized growth (S. cerevisiae deletion strains, locus YDR477W, strain SNF1, stronger effect = lower value) was 0.832. The normalized growth (S. cerevisiae deletion strains, locus YER123W, strain YCK3, stronger effect = lower value) was 0.565 (active), the normalized growth (S. cerevisiae deletion strains, locus YER133W, strain GLC7, stronger effect = lower value) was 0.811 and the normalized growth (S. cerevisiae deletion strains, locus YFL009W, strain cdc4, stronger effect = lower value) was 0.944. For the same compound, the normalized growth (S. cerevisiae deletion strains, locus YFL029C, strain CAK1, stronger effect = lower value) was 0.932, the normalized growth (S. cerevisiae deletion strains, locus YFR003C, strain YPI1, stronger effect = lower value) was 0.952 and the normalized growth (S. cerevisiae deletion strains, locus YFR019W, strain FAB1, stronger effect = lower value) was 0.771 (active). It also gave a normalized growth (S. cerevisiae deletion strains, locus YFR028C, strain CDC14, stronger effect = lower value) of 0.942, a normalized growth (S. cerevisiae deletion strains, locus YGR040W, strain KSS1, stronger effect = lower value) of 0.832 and a normalized growth (S. cerevisiae deletion strains, locus YGR052W, strain FMP48, stronger effect = lower value) of 0.799. For the same compound, the normalized growth (S. cerevisiae deletion strains, locus YGR092W, strain DBF2, stronger effect = lower value) was 0.824, the normalized growth [1] was 0.311 (active) and the normalized growth [2] was 0.555. The normalized growth (S. cerevisiae deletion strains, locus YHR082C, strain KSP1, stronger effect = lower value) was 0.758, the normalized growth (S. cerevisiae deletion strains, locus YHR205W, strain SCH9, stronger effect = lower value) was 0.75 and the normalized growth (S. cerevisiae deletion strains, locus YIL147C, strain SLN1, stronger effect = lower value) was 0.928. For the same compound, the normalized growth [3] was 0.444 (active), the normalized growth (S. cerevisiae deletion strains, locus YJL128C, strain PBS2, stronger effect = lower value) was 1.01 and the normalized growth (S. cerevisiae deletion strains, locus YJL157C, strain FAR1, stronger effect = lower value) was 0.775. For the same compound, the normalized growth (S. cerevisiae deletion strains, locus YJR016C, strain ILV3, stronger effect = lower value) was 0.965, the normalized growth (S. cerevisiae deletion strains, locus YJR066W, strain TOR1 (second series), stronger effect = lower value) was 0.728 and the normalized growth [4] was 0.633. The normalized growth (S. cerevisiae deletion strains, locus YKL048C, strain ELM1, stronger effect = lower value) was 0.937, the normalized growth (S. cerevisiae deletion strains, locus YKL067W, strain YNK1, stronger effect = lower value) was 0.771 and the normalized growth (S. cerevisiae deletion strains, locus YKL101W, strain HSL1, stronger effect = lower value) was 0.861. The normalized growth (S. cerevisiae deletion strains, locus YKL193C, strain SDS22, stronger effect = lower value) was 0.938, the normalized growth (S. cerevisiae deletion strains, locus YKL203C, strain TOR2, stronger effect = lower value) was 0.886 and the normalized growth [5] was 0.537 (active). For the same compound, the normalized growth (S. cerevisiae deletion strains, locus YLR133W, strain CKI1, stronger effect = lower value) was 0.799, the normalized growth (S. cerevisiae deletion strains, locus YLR403W, strain SFP1, stronger effect = lower value) was 0.792 and the normalized growth (S. cerevisiae deletion strains, locus YML070W, strain DAK1, stronger effect = lower value) was 0.618 (active). The normalized growth (S. cerevisiae deletion strains, locus YMR001C, strain CDC5, stronger effect = lower value) was 0.941, the normalized growth (S. cerevisiae deletion strains, locus YMR205C, strain PFK2 (second series), stronger effect = lower value) was 0.872 and the normalized growth (S. cerevisiae deletion strains, locus YMR277W, strain FCP1, stronger effect = lower value) was 0.943. For the same compound, the normalized growth (S. cerevisiae deletion strains, locus YNL006W, strain LST8, stronger effect = lower value) was 0.952, the normalized growth (S. cerevisiae deletion strains, locus YNL020C, strain ARK1, stronger effect = lower value) was 0.817 and the normalized growth (S. cerevisiae deletion strains, locus YNL161W, strain CBK1, stronger effect = lower value) was 0.955. It also gave a normalized growth [6] of 0.559, a normalized growth (S. cerevisiae deletion strains, locus YNL207W, strain RIO2, stronger effect = lower value) of 0.922 and a normalized growth (S. cerevisiae deletion strains, locus YNL222W, strain SSU72, stronger effect = lower value) of 0.955. For the same compound, the normalized growth (S. cerevisiae deletion strains, locus YNL307C, strain MCK1 (second series), stronger effect = lower value) was 0.822, the normalized growth (S. cerevisiae deletion strains, locus YOL078W, strain AVO1, stronger effect = lower value) was 0.95 and the normalized growth (S. cerevisiae deletion strains, locus YOL136C, strain PFK27, stronger effect = lower value) was 0.691. The normalized growth (S. cerevisiae deletion strains, locus YOR061W, strain CKA2, stronger effect = lower value) was 0.831, the normalized growth (S. cerevisiae deletion strains, locus YOR119C, strain RIO1, stronger effect = lower value) was 0.862 and the normalized growth [7] was 0.595. For the same compound, the normalized growth (S. cerevisiae deletion strains, locus YOR329C, strain SCD5, stronger effect = lower value) was 0.953, the normalized growth (S. cerevisiae deletion strains, locus YPL031C, strain PHO85, stronger effect = lower value) was 0.825 and the normalized growth (S. cerevisiae deletion strains, locus YPL153C, strain RAD53, stronger effect = lower value) was 0.752. For the same compound, the normalized growth (S. cerevisiae deletion strains, locus YPL204W, strain HRR25, stronger effect = lower value) was 0.802, the normalized growth (S. cerevisiae deletion strains, locus YPL209C, strain IPL1, stronger effect = lower value) was 0.954 and the normalized growth [8] was 0.627 (active). For the same compound, the normalized growth (S. cerevisiae deletion strains, locus YPR025C, strain CCL1, stronger effect = lower value) was 0.962, the normalized growth (S. cerevisiae deletion strains, locus YPR106W, strain ISR1, stronger effect = lower value) was 0.95 and the normalized growth (S. cerevisiae deletion strains, locus YPR111W, strain DBF20, stronger effect = lower value) was 0.947. The normalized growth (S. cerevisiae deletion strains, strain NNK1, stronger effect = lower value) was 0.941 and the normalized growth (S. cerevisiae deletion strains, strain TSCII, stronger effect = lower value) was 0.942.
